This passage reports growth results from PubChem BioAssay (NCI).

Compounds without any hit were thinned out: in the full panel of roughly 83,000, 20% have a hit.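 Interpretation: 100, growth as untreated; towards 0, rising growth inhibition; 0, no net growth; 0 to -100, cell death. Compounds scoring below 10 were considered active.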 Unmarked numbers belong to inactive results. Active and inactive are the calls of the source.

Some test systems named below: SK-MEL-2 melanoma; EKVX NSCLC; SN12C renal; UO-31 renal; TK-10 renal; ACHN renal; A498 renal; CCRF-CEM leukemia; CAKI-1 renal; MOLT-4 leukemia.
Assay in all cases: NCI-60 one-dose screen, 48 h (100 = growth as untreated, 0 = no growth, -100 = all killed)
Holding throughout (details): 10 µM unless noted

`Cn1cc(-c2csc(-c3cn(CCN)c4ccc(Br)cc34)n2)c2cccnc21`: the growth in the assay with SK-MEL-2 melanoma is 110%; with EKVX NSCLC, 74.9%; in the assay on SN12C renal it was 68.9%; with UO-31 renal, 61.4%; in the assay on TK-10 renal, 116%; with ACHN renal, 50.8%. Further, the growth with A498 renal was 83.9%; in the assay on CCRF-CEM leukemia, 39.8%.

In the case of `Nc1c(Cl)cc(N=Nc2ccccc2)cc1Cl`, the growth with SK-MEL-2 melanoma is 61.3%; with EKVX NSCLC it was 69%; with SN12C renal it was 95.4%; in the assay on UO-31 renal, 62.2%; in the assay with TK-10 renal it was 12.8%; in the assay with ACHN renal it was 97.4%. Besides, the growth in the assay with CAKI-1 renal was 89.9%; with A498 renal, 73.6%; with MOLT-4 leukemia it was 90.3%.

Regarding `Cc1cc(N2CCOCC2)nc(N(CCCNc2ccnc3cc(Cl)ccc23)Cc2ccco2)n1`, the growth in the assay on SK-MEL-2 melanoma is 11.9%; in the assay on EKVX NSCLC, 49.4%; with SN12C renal, 40.4%; with UO-31 renal, 32.2%; in the assay with TK-10 renal, 47.9%; with ACHN renal, 46.9%. For the same molecule, the growth in the assay with A498 renal was 45.2%; with CCRF-CEM leukemia, 30.6%.

`C/C(=C(/c1ccccc1)c1ccc(N2C(=O)c3cccc4c(NCc5ccccc5)ccc(c34)C2=O)cc1)c1ccccc1`: the growth in the assay on SK-MEL-2 melanoma was 107%; in the assay with EKVX NSCLC it was 75.3%; with SN12C renal, 92%; with UO-31 renal it was 68.8%; with TK-10 renal, 145%; in the assay with ACHN renal, 94.8%. Further, the growth in the assay with CAKI-1 renal was 84.5%; with A498 renal, 107%; in the assay with CCRF-CEM leukemia it was 89.1%; with MOLT-4 leukemia, 88.9%.

As for `O=C(O)c1cccc2c1C(=O)N(c1ccc3c(c1)Cc1ccccc1-3)C2=O`, the growth was 99% with SK-MEL-2 melanoma; 111% in the assay on EKVX NSCLC; 111% with SN12C renal; 85.6% in the assay on UO-31 renal; 100% in the assay on TK-10 renal; 113% in the assay with ACHN renal. In addition, the growth was 109% in the assay on CAKI-1 renal, 104% in the assay on A498 renal, 104% in the assay on CCRF-CEM leukemia and 101% with MOLT-4 leukemia.

As to `CN1CCN(CCOc2ccc(-c3cnc4c(-c5ccccc5F)cnn4c3)cc2)CC1`, the growth in the assay on SK-MEL-2 melanoma was 91.9%; with EKVX NSCLC it was 68.4%; with SN12C renal, 60.7%; in the assay on UO-31 renal it was 39.1%; in the assay with TK-10 renal, 71%; in the assay on ACHN renal, 55.7%. For the same molecule, the growth with CAKI-1 renal is 45.8%; in the assay with CCRF-CEM leukemia, 5.37% (active); in the assay on MOLT-4 leukemia, -9.43% (active).

As to `Cc1cccc(C)c1NC(=O)CSC(=S)N1CCCCC1`, the growth is 97.6% with SK-MEL-2 melanoma; 97.2% with EKVX NSCLC; 110% in the assay with SN12C renal; 85.6% in the assay with UO-31 renal; 89% with TK-10 renal; 101% with ACHN renal. Also, the growth with A498 renal is 99.3%; in the assay on CCRF-CEM leukemia, 101%; in the assay with MOLT-4 leukemia, 87.8%.

In the case of `CCCCC[C@H]1C/C=C2/C(=O)C=C[C@@H]2C/C=C\CCCC(=O)O[C@@H](CCCCC)C/C=C2/C(=O)C=C[C@@H]2C/C=C\CCCC(=O)O1`, the growth in the assay on SK-MEL-2 melanoma was -60% (active); in the assay on EKVX NSCLC it was -68.3% (active); in the assay with SN12C renal, -65.7% (active); with UO-31 renal, -97.1% (active); in the assay on TK-10 renal it was -83.4% (active); in the assay with ACHN renal, -93.4% (active). Also, the growth in the assay with A498 renal was -84.8% (active); with CCRF-CEM leukemia it was -3.81% (active); in the assay with MOLT-4 leukemia, -15.8% (active).

As to `Cc1oc(-c2ccccc2Cl)cc1C(=O)Nc1ccc(S(N)(=O)=O)cc1`, the growth in the assay on SK-MEL-2 melanoma was 104%; with EKVX NSCLC, 91.9%; in the assay with SN12C renal it was 98.2%; with UO-31 renal it was 88.7%; in the assay with TK-10 renal, 126%; with ACHN renal, 106%. Further, the growth with CAKI-1 renal is 93.9%; in the assay on A498 renal, 105%; with CCRF-CEM leukemia, 96.2%; with MOLT-4 leukemia, 96.3%.

`O=C1CN(c2ccccc2)C(=O)C1C(=O)Nc1ccc(Cl)c(Cl)c1` (stereo not given): the growth in the assay on SK-MEL-2 melanoma is 18.1% [100 µM]; in the assay on EKVX NSCLC, 47.4% [100 µM]; with SN12C renal it was 17.6% [100 µM]; with UO-31 renal, 5.84% [100 µM] (active); in the assay with TK-10 renal, 26.4% [100 µM]; in the assay with ACHN renal, 2.16% [100 µM] (active). In addition, the growth in the assay on CAKI-1 renal was -2.42% [100 µM] (active); in the assay on A498 renal it was 11.3% [100 µM]; with CCRF-CEM leukemia, 35.9% [100 µM]; with MOLT-4 leukemia it was 6.47% [100 µM] (active).

For the molecule `O=C1NC(c2ccc(Cl)c(Cl)c2)=C/C1=C\c1ccccc1`, the growth in the assay with SK-MEL-2 melanoma was 107%; with EKVX NSCLC it was 70.8%; in the assay with SN12C renal, 71.8%; in the assay on UO-31 renal it was 29.2%; in the assay with TK-10 renal, 100%; in the assay on ACHN renal, 4.37% (active). For the same molecule, the growth is 49.3% in the assay on CAKI-1 renal, 105% in the assay with A498 renal, 45.8% in the assay on CCRF-CEM leukemia and 53.9% with MOLT-4 leukemia.

Consider `Oc1cccc2oc(=S)[nH]c12`, for which the growth in the assay on SK-MEL-2 melanoma is 109%; in the assay with EKVX NSCLC, 111%; with SN12C renal, 98.6%; in the assay on UO-31 renal it was 72.9%; with TK-10 renal it was 106%; in the assay with ACHN renal, 99.7%. The growth in the assay on CAKI-1 renal was 120%; in the assay on A498 renal it was 94.8%; in the assay with MOLT-4 leukemia, 99.5%.

`CCOC(=O)c1ccc2c(c1)[n+](=O)c(C(=O)C1CCCS1)c(C(F)(F)F)n2[O-]` (stereo not given): the growth is -87.3% (active) in the assay with SK-MEL-2 melanoma; -77% (active) with EKVX NSCLC; -47.3% (active) with SN12C renal; -92.4% (active) in the assay with UO-31 renal; -96.5% (active) with TK-10 renal; -86.9% (active) in the assay on ACHN renal. Besides, the figures for the growth in the assay with CAKI-1 renal, in the assay with CCRF-CEM leukemia and with MOLT-4 leukemia were -85.4% (active), -44% (active) and -67.3% (active), respectively.

Consider `CCCC1CCCCN1C(=O)OCC(C)C` (stereo not given), for which the growth in the assay with SK-MEL-2 melanoma is 108%; in the assay with EKVX NSCLC it was 104%; in the assay with SN12C renal, 102%; in the assay on UO-31 renal, 74.5%; with TK-10 renal it was 107%; in the assay on ACHN renal, 100%. Moreover, the growth in the assay with CAKI-1 renal is 90.2%; in the assay on A498 renal, 108%; in the assay with CCRF-CEM leukemia, 96.3%; with MOLT-4 leukemia it was 95.3%.
